Screens (PubChem)
CYP2C9 activ = human CYP2C9 activators, primary screen, biochemical, luminescence; 1.4% of 96,000 active; activation factor at 5 µM; recombinant CYP2C9, luciferin-H conversion; stronger effect = higher value; factor 1 = untreated enzyme, 0 = blocked;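 active = activation factor of 2 or more for CYP2C9 at a 5 µM dose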
CYP2C19 inh = blockers of cytochrome P450 2C19 activity – biochemical, luminescence, ADME assay, primary screen; P33261; CYP2C19 Supersomes, luciferin-H EGE luminescence, 30 min; inhibition, % at 5 µM; 21% of 96,000 active; AID 778, 2007;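 active = CYP2C19 inhibition above a set limit at 5 µM in the primary screen, cut at about 50% in these data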
Target sequence (P33261 whole entry, looked up): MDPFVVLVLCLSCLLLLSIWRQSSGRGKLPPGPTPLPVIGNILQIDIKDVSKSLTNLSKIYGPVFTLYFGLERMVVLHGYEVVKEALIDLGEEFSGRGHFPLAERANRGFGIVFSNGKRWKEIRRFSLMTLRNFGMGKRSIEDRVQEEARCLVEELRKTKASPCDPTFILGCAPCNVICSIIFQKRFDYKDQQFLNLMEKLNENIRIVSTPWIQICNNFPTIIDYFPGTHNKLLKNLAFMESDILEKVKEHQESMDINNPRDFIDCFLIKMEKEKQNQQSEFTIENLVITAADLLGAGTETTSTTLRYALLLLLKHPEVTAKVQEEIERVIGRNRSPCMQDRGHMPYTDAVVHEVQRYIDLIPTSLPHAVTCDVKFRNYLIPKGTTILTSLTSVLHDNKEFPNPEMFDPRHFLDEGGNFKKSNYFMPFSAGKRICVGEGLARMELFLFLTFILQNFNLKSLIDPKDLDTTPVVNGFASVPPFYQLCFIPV
MRP1 act = H69AR viability gain despite doxorubicin, primary screen, MRP-1 activator project, H69AR cells, CellTiter-Glo | viability rescue | viability increase, % at 10 µM | 0.61% of 140,000 active;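 active = viability gain under doxorubicin at or above a set limit, the compound median plus 3 SD, cut at about 4.7% in these data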;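 note: MRP-1 overexpressing cells given doxorubicin 25 µM after compound pretreatment; 18-22 h compound pretreatment then 72 h with doxorubicin before readout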
CYP2C9 inh = blockers of cytochrome P450 2C9 activity – biochemical, luminescence, ADME assay, primary screen; P11712; CYP2C9 Supersomes, luciferin-H conversion; inhibition, % at 5 µM; 20% of 96,000 active;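 active = blocking of liver enzyme CYP2C9 beyond about 50% at 5 µM, limit read from the data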
MRP resist rev = reversal of MRP1-mediated doxorubicin resistance, primary screen, H69AR cells, doxorubicin co-treatment; H69AR cells + 2 uM doxorubicin, CellTiter-Glo, 72 h; differential viability (reversal), % at 10 µM; 0.04% of 85,000 active; AID 602, 2007;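 active = viability drop by adding the cancer drug above about 55%, with treated viability meeting a 40% cutoff, limit read from the data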;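 note: larger differential means the compound sensitizes cells more to doxorubicin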
CYP2C19 act = human CYP2C19 activators, primary screen, biochemical, luminescence; Cytochrome P450 2C19 (Homo sapiens), P33261; recombinant CYP2C19, luciferin-H EGE luminescence; stronger effect = higher value; 0 = fully inhibited enzyme, 1 = untreated enzyme; activation factor at 5 µM; 96,000 tested, under 10 active;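 active = activation factor of at least 2 at 5 µM in the primary screen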
Each line names hits and unclear results; the compound was inactive in the other large screens. Rows were chosen to be rich in hits. Some 21% of all compounds tested hit in one or more screens of this group.

CS(=O)(=O)N(CC(=O)N1CCCCCC1)Cc1ccc(Cl)cc1	CYP2C19 inh 93.4
N#Cc1c(C(F)(F)F)cc(-c2cccs2)nc1SCc1ccc(Cl)nc1	CYP2C9 inh 55.6 (no result: MRP resist rev)
COc1ccc(C(NC(=O)C(C)C)c2c(O)ccc3ccccc23)cc1OC (configuration not stated)	none (no result: CYP2C9 activ, CYP2C19 inh, CYP2C9 inh, MRP resist rev, CYP2C19 act)
CN(Cc1ccccc1)C(=O)CN(Cc1ccccc1)S(C)(=O)=O	none (no result: CYP2C9 activ, CYP2C19 inh, CYP2C9 inh, CYP2C19 act)
Cc1ccc(NC(=O)CSc2nnc(NC(=O)CN3CCOCC3)s2)cc1	CYP2C19 inh 57 (no result: MRP resist rev)
N#Cc1c(SCc2ccccc2)nc(N2CCOCC2)c2c1CCCC2	CYP2C9 inh 92
Cc1ccc(C(=O)OCc2cn3ccccc3n2)cc1	CYP2C19 inh 83, CYP2C9 inh 59
O=C(Nc1ccccc1Sc1ccccc1)c1ccccc1	CYP2C19 inh 86.0, CYP2C9 inh 77.4 (no result: MRP resist rev)
CCOC(=O)c1sc(NC(=O)COC(=O)Cn2cnc3ccccc32)c(C(=O)OCC)c1C	none (no result: CYP2C9 activ, CYP2C19 inh, CYP2C9 inh, MRP resist rev, CYP2C19 act)
C=CCn1c(N)c(C(=O)NCC2CCCO2)c2nc3ccccc3nc21 (configuration not stated)	none
O=C(CCSc1nc(-c2ccco2)cc(C(F)(F)F)n1)NCCc1ccccc1	CYP2C9 inh 50.6
COC(=O)c1ccc(CSc2nnc(NCc3ccccc3)s2)o1	none
Cc1onc(-c2c(Cl)cccc2Cl)c1C(=O)N1C=CC(C(F)(F)F)=NCC1	CYP2C19 inh 59 (no result: MRP resist rev)
COc1cc(CN2CCN(c3ccccc3F)CC2)cc(OC)c1O	CYP2C19 inh 80.1
COC(=O)CSc1nnc([C@H](CC(C)C)NC(=O)OC(C)(C)C)o1	CYP2C19 inh 65.7
COc1ccc2cc3c(N)nn(C(=O)Cc4ccccc4OC)c3nc2c1	CYP2C19 inh 78, CYP2C9 inh 75
CC(C)OC(=O)c1cc(C(=O)c2cc(F)ccc2O)coc1=N	CYP2C19 inh 85, CYP2C9 inh 73 (no result: MRP resist rev)
CC(=O)NS(=O)(=O)c1ccc(N=c2ssc3c2-c2ccc(C)cc2NC3(C)C)cc1	none (no result: CYP2C9 activ, CYP2C19 inh, CYP2C9 inh, MRP resist rev, CYP2C19 act)
Cc1ccc(C(C)C)c(OCC(=O)Nn2c(=O)[nH]c3ccccc3c2=O)c1	none (no result: CYP2C9 activ, CYP2C19 inh, CYP2C9 inh, MRP resist rev, CYP2C19 act)
COC(=O)c1ccc(NS(=O)(=O)N(C)C)cc1	CYP2C19 inh 87, CYP2C9 inh 79
Nc1nc(-c2ccc(Cl)cc2Cl)cn1N	none
CCCCOC(=O)Nc1cccc(C(C)=O)c1	none
Cc1cc(C2C(C#N)=C(N)Oc3n[nH]c(C)c32)c(C)s1 (configuration not stated)	none
CCS(=O)(=O)NCCc1csc(-c2ccccc2)n1	CYP2C19 inh 73
CCOc1ccc(S(=O)(=O)Nc2ccccc2C(=O)Nc2ccccc2N2CCOCC2)cc1	CYP2C19 inh 84, CYP2C9 inh 69
O=C(/C=C/c1ccc2c(c1)OCO2)N1CCN(c2ccccc2F)CC1	none (no result: CYP2C9 activ, CYP2C19 inh, CYP2C9 inh, MRP resist rev, CYP2C19 act)
O=C(OCCN1C(=O)c2ccccc2C1=O)c1ccco1	none (no result: CYP2C9 activ, CYP2C19 inh, CYP2C9 inh, CYP2C19 act)
N#Cc1cccc(NC(=O)CSc2ccccc2)c1	none
O=P(OC1CCCCC1)(OC1CCCCC1)C(O)c1ccccc1 (configuration not stated)	CYP2C19 inh 65, CYP2C9 inh 55
O=C(COC(=O)CCc1nc2ccccc2s1)Nc1nc(-c2ccccc2)cs1	none (no result: CYP2C9 activ, CYP2C19 inh, CYP2C9 inh, MRP resist rev, CYP2C19 act)
CC(C)NC(=O)C(OC(=O)c1ccccc1)C(OC(=O)c1ccccc1)C(=O)O (configuration not stated)	none (no result: MRP resist rev)
O=C1CCn2nc(-c3ccc(Cl)cc3)cc2N1	none
CCN1C(=O)C(O)(CC(=O)c2ccc(-n3cccc3)cc2)c2ccccc21 (configuration not stated)	none (no result: CYP2C9 activ, CYP2C19 inh, CYP2C9 inh, CYP2C19 act)
COc1cccc(OCC(=O)Nc2ccc(OC)c(OC)c2)c1	CYP2C19 inh 51
CCOC(=O)C1CCN(S(=O)(=O)Cc2ccccc2)C1=O (configuration not stated)	CYP2C19 inh 77
COc1ccc(CNC(=O)NC(C)(C)c2cccc(C(C)(C)NC(=O)NCc3ccc(OC)cc3)c2)cc1	none (no result: CYP2C9 activ, CYP2C19 inh, CYP2C9 inh, MRP resist rev, CYP2C19 act)
Cn1c(=O)c2cc(NC(=O)c3ccccc3Cl)c(=O)oc2n(C)c1=O	none
Cc1ccc(N2CCN(c3ccc(C)cc3)C2c2ccncc2)cc1	CYP2C19 inh 88, CYP2C9 inh 71
Cc1ccc(S(=O)(=O)c2c(N)n(/N=C/c3ccco3)c3nc4ccccc4nc23)cc1	CYP2C19 inh 68, CYP2C9 inh 84
COc1ccc(N=CC2=C(O)c3ccccc3C2=O)c(OC)c1	CYP2C19 inh 78
COC(=O)c1cccc(NS(C)(=O)=O)c1C	none
COc1ccc(CC(=S)N2CCOCC2)cc1	CYP2C19 inh 96 (no result: MRP resist rev)
CCCn1c(C)cc(C(=O)COc2ccc(S(=O)(=O)N(CC)CC)cc2[N+](=O)[O-])c1C	none (no result: CYP2C9 activ, CYP2C19 inh, CYP2C9 inh, MRP resist rev, CYP2C19 act)
O=C(CSc1nnc(C2CCCCC2)n1Cc1ccccc1)NCc1ccco1	CYP2C9 inh 66
COc1ccccc1NC(=O)COc1ccc(/C=N/n2cnnc2)cc1OC	CYP2C19 inh 56, CYP2C9 inh 72
COc1ccccc1N(CC(=O)NCCSC(C)(C)C)S(C)(=O)=O	none
COc1cc(-n2nc(C)c3c2OC(N)=C(C#N)C3c2ccccc2)c(Cl)c(Br)c1O (configuration not stated)	CYP2C19 inh 98.7, CYP2C9 inh 98.9
O=Cc1cc([N+](=O)[O-])ccc1N1CCOCC1	none (no result: CYP2C9 activ, CYP2C19 inh, CYP2C9 inh, MRP resist rev, CYP2C19 act)
Cc1ccc(NC(=O)CCNC(=O)c2ccc(Cl)cc2)cc1F	MRP1 act 5.4 (no result: CYP2C9 activ, CYP2C19 inh, CYP2C9 inh, MRP resist rev, CYP2C19 act)
CCOc1ccccc1N(C(=O)c1ccco1)C(C(=O)NC1CCCC1)c1cccnc1 (configuration not stated)	CYP2C19 inh 56
